Assay results: the supplement of paper PMC3842684

Test system: P. falciparum NF54-pfs16-GFP late (IV-V) stage gametocytes
Assay: relative % inhibition of viable gametocyte number; higher = more gametocytocidal
Conditions: 5 µM; stage: late (IV-V) gametocyte; incubation 72 h
How it was run: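 In 384-well poly-D-lysine imaging plates, NF54 pfs16-GFP gametocytes (magnet-isolated, early I/IIa on day 2 or late on day 8; 10% parasitaemia, 0.1% haematocrit) received compound in duplicate at 5 or 0.5 µM. Plates stood 72 h at 37°C in 5% CO2 and 5% O2, then overnight with MitoTracker Red before confocal imaging, where elongated GFP objects with MitoTracker signal above cut-off counted as viable. Relative inhibition was calculated against vehicle and positive-control wells on the same plate.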

Compared with OCCNc1nc(Nc2ccc(Cl)c(Cl)c2)nc2ccccc12, COc1ccc2nc(C)cc(Nc3ccccc3O)c2c1 is lower in relative % inhibition: 52.3% for the first, 18.4% for the second.

First: COc1ccc(CCN2CCC(CN(C)Cc3cnn(-c4ccccc4)c3)CC2)cc1
Second: CCOC(=O)c1c(C)n(-c2ccc(Cl)cc2)c2ccc(OC(=O)C=Cc3ccccc3)cc12
The relative % inhibition of the first is lower: -5.77% for the first, 11.5% for the second.

Compared with Cc1ccc(Nc2nc(-c3ccccn3)cs2)cc1, OC(CNC1CCCCC1)Cn1c2ccccc2c2ccccc21 (stereo unspecified) is higher in relative % inhibition: 98.4% for the first, 104% for the second.

Compared with O=C(NCc1ccco1)C1CCN(S(=O)(=O)c2ccc(Br)cc2)CC1, O=C(NCCCN1CCC(N2CCCCC2)CC1)C1=Cc2cc(Br)ccc2OC1 is lower in relative % inhibition: 51.5% for the first, 19.4% for the second.

Going from CCCN(CCC)CCCNC(=O)c1cc2c(-c3ccc(OC)c(OC)c3)nn(C)c2s1 to CCOc1c(Br)cc(C2C(C(=O)OC)=CN(C)C=C2C(=O)OC)cc1OC, the relative % inhibition rises from -7.44% to 68.1%.

Molecule CCn1c2c(c(=N)c3c1CCC3)CCCC2 has a relative % inhibition of -7.91%.
